# Measurements published in PubChem BioAssay (NCI).
# This is part of a sample that, as a whole, favours compounds with a hit. Of some 79,000 tested, about 15% had one in any assay. Values without a mark were called inactive. Activity calls are given as the source filed them. Rule as the data show it: active = growth inhibition above about 70%; inactive = the rest.
# How the values were obtained:
# [1] = NCI Yeast Anticancer Drug Screen. Data for the rad52 strain (AID 147);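 also: 0% = growth of vehicle-treated control cultures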; conditions: S. cerevisiae rad52 mutant growth inhibition, stronger effect = higher value
# In short: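 Genetically altered yeast (DNA damage repair defect) treated with compound; inhibition calculated relative to vehicle.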
# [2] = NCI Yeast Anticancer Drug Screen. Data for the wt1 strain (AID 149);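 also: 0% = growth of vehicle-treated wt1 cultures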; conditions: S. cerevisiae wt1 strain (SPY 50644) growth inhibition, stronger effect = higher value
# In short: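 Using yeast strain wt1, compound-induced growth inhibition was determined against vehicle-treated cultures.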
# [3] = NCI Yeast Anticancer Drug Screen. Data for the rad50EPP+ strain (AID 151);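 also: 0% = growth of vehicle-treated control cultures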; conditions: S. cerevisiae rad50 mutant strain, stronger effect = higher value
# In short: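 Strain rad50EPP+; compound exposure; % growth inhibition vs vehicle.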
# [4] = NCI Yeast Anticancer Drug Screen. Data for the mgt1 strain (AID 153); conditions: S. cerevisiae mgt1 mutant growth inhibition, stronger effect = higher value
# In short: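 Read-out: yeast growth inhibition vs vehicle control. Strain mgt1, drawn from a panel altered in DNA damage repair or cell cycle control.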
# [5] = NCI Yeast Anticancer Drug Screen. Data for the rad50 strain (AID 155);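 also: 0% = growth of vehicle-only cultures of the same strain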; conditions: S. cerevisiae rad50 strain growth inhibition, stronger effect = higher value
# In short: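 Relative growth inhibition (compound vs vehicle) was measured in yeast with a defined repair-gene alteration.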
# [6] = NCI Yeast Anticancer Drug Screen. Data for the mec2-1 strain (AID 157); conditions: S. cerevisiae mec2-1 strain, stronger effect = higher value
# In short: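 Cells of the genetically defined mec2-1 yeast strain are incubated with test compound. Inhibition of growth is calculated against vehicle-treated controls.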
# [7] = NCI Yeast Anticancer Drug Screen. Data for the rad14 strain (AID 159);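 also: 0% = growth of vehicle-treated control cultures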; conditions: S. cerevisiae rad14 strain growth inhibition, stronger effect = higher value
# In short: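 Screen for anticancer potential: a yeast strain altered in DNA damage repair is grown with compound, and reduced growth is quantified against vehicle controls.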
# [8] = NCI Yeast Anticancer Drug Screen. Data for the sgs1 mgt1 strain (AID 161);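 also: 0% = growth of cultures given vehicle only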; conditions: S. cerevisiae sgs1 mgt1 strain, stronger effect = higher value
# In short: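 Inhibition of yeast growth, normalised to vehicle-treated controls, is reported for a strain bearing genetic alterations in DNA damage repair.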
# [9] = NCI Yeast Anticancer Drug Screen. Data for the CLN2oe strain (AID 163);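 also: 0% = growth of vehicle-only control cultures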; conditions: S. cerevisiae CLN2oe strain, stronger effect = higher value
# In short: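 Strain altered in cell-cycle control, incubated with compound; growth compared to solvent-treated controls.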
# [10] = NCI Yeast Anticancer Drug Screen. Data for the cln2 rad14 strain (AID 165);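 also: 0% = growth equal to vehicle treated cultures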; conditions: S. cerevisiae cln2 rad14 strain, stronger effect = higher value
# In short: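 The screen exposed genetically defined yeast (cln2 rad14) to test compounds and scored growth inhibition relative to vehicle-treated controls.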
# [11] = NCI Yeast Anticancer Drug Screen. Data for the bub3 strain (AID 167); conditions: S. cerevisiae bub3 mutant strain, stronger effect = higher value
# In short: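 Screening used yeast with an engineered genetic alteration affecting cell cycle control. Compound-exposed cultures were compared with vehicle cultures, and reduced growth was taken as inhibition.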
# [12] = NCI Yeast Anticancer Drug Screen. Data for the wt2 strain (AID 169);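 also: 0% = growth of vehicle-treated yeast cultures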; conditions: S. cerevisiae wt2 strain growth inhibition, stronger effect = higher value
# In short: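 Steps: yeast strain treated with compound; growth recorded; inhibition calculated relative to cultures given vehicle alone.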
# [13] = NCI Yeast Anticancer Drug Screen. Data for the mlh1 strain (AID 171);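 also: 0% = growth of vehicle-treated control cultures of the same strain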; conditions: S. cerevisiae mlh1 strain growth inhibition, stronger effect = higher value
# In short: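 Yeast screen: mutant strain plus compound, growth scored against vehicle control wells.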
# [14] = NCI Yeast Anticancer Drug Screen. Data for the sgs1 strain (AID 173);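 also: 0% = growth of vehicle-only control cultures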; conditions: S. cerevisiae sgs1 mutant, stronger effect = higher value
# In short: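 Inhibition of yeast growth served as the measure. The mutant strain was treated with each compound, and growth was normalised to cultures receiving vehicle alone.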
# [15] = NCI Yeast Anticancer Drug Screen. Data for the mlh1 rad18 strain (AID 175); conditions: S. cerevisiae mlh1 rad18 strain growth inhibition, stronger effect = higher value
# In short: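 Compound-treated yeast growth, normalised to vehicle controls. Strain bears defined DNA repair mutations.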
# [16] = NCI Yeast Anticancer Drug Screen. Data for the rad18 strain (AID 177); conditions: S. cerevisiae rad18 mutant growth inhibition, stronger effect = higher value
# In short: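 Inhibition values reflect reduced yeast growth compared with vehicle-treated controls, using a strain engineered with a DNA damage repair defect.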
# [17] = at 5.0 µM (retest, dose inferred, filed as 0.5)
# [18] = at 50.0 µM (retest, dose inferred, filed as 5.0)
structure (smiles),measurement,setting,value
Nc1nc(N)c2cc(Sc3ccc4ccccc4c3)ccc2n1,growth inhibition,[1]; at 1.2 µM,28%
same,growth inhibition,[1]; at 3.7 µM,69%
same,growth inhibition,[1]; at 11.0 µM,92% (active)
same,growth inhibition,[1]; at 33.0 µM,96% (active)
same,growth inhibition,[1]; at 100.0 µM,92% (active)
same,growth inhibition,[2]; at 1.2 µM,1%
same,growth inhibition,[2]; at 3.7 µM,10%
same,growth inhibition,[2]; at 11.0 µM,44%
same,growth inhibition,[2]; at 33.0 µM,86% (active)
same,growth inhibition,[2]; at 100.0 µM,89% (active)
same,growth inhibition,[3]; at 1.2 µM,17%
same,growth inhibition,[3]; at 3.7 µM,31%
same,growth inhibition,[3]; at 11.0 µM,31%
same,growth inhibition,[3]; at 33.0 µM,65%
same,growth inhibition,[3]; at 100.0 µM,63%
same,growth inhibition,[4]; at 1.2 µM,-23%
same,growth inhibition,[4]; at 3.7 µM,12%
same,growth inhibition,[4]; at 11.0 µM,74% (active)
same,growth inhibition,[4]; at 33.0 µM,93% (active)
same,growth inhibition,[4]; at 100.0 µM,94% (active)
same,growth inhibition,[5]; at 1.2 µM,-8%
same,growth inhibition,[5]; at 3.7 µM,43%
same,growth inhibition,[5]; [17],55%
same,growth inhibition,[5]; at 11.0 µM,90% (active)
same,growth inhibition,[5]; at 33.0 µM,95% (active)
same,growth inhibition,[5]; [18],98% (active)
same,growth inhibition,[5]; at 50.0 µM,88.1% (active)
same,growth inhibition,[5]; at 100.0 µM,92% (active)
same,growth inhibition,[6]; at 1.2 µM,-13%
same,growth inhibition,[6]; at 3.7 µM,61%
same,growth inhibition,[6]; [17],79% (active)
same,growth inhibition,[6]; at 11.0 µM,94% (active)
same,growth inhibition,[6]; at 33.0 µM,95% (active)
same,growth inhibition,[6]; [18],99% (active)
same,growth inhibition,[6]; at 50.0 µM,91.3% (active)
same,growth inhibition,[6]; at 100.0 µM,95% (active)
same,growth inhibition,[7]; at 1.2 µM,-13%
same,growth inhibition,[7]; at 3.7 µM,-2%
same,growth inhibition,[7]; at 11.0 µM,69%
same,growth inhibition,[7]; at 33.0 µM,96% (active)
same,growth inhibition,[7]; at 100.0 µM,94% (active)
same,growth inhibition,[8]; [17],62%
same,growth inhibition,[8]; [18],97% (active)
same,growth inhibition,[8]; at 50.0 µM,89% (active)
same,growth inhibition,[9]; at 1.2 µM,2%
same,growth inhibition,[9]; at 3.7 µM,9%
same,growth inhibition,[9]; at 11.0 µM,50%
same,growth inhibition,[9]; at 33.0 µM,85% (active)
same,growth inhibition,[9]; at 100.0 µM,89% (active)
same,growth inhibition,[10]; [17],10%
same,growth inhibition,[10]; [18],85% (active)
same,growth inhibition,[10]; at 50.0 µM,86.7% (active)
same,growth inhibition,[11]; at 1.2 µM,-21%
same,growth inhibition,[11]; at 3.7 µM,-4%
same,growth inhibition,[11]; [17],30%
same,growth inhibition,[11]; at 11.0 µM,74% (active)
same,growth inhibition,[11]; at 33.0 µM,94% (active)
same,growth inhibition,[11]; [18],97% (active)
same,growth inhibition,[11]; at 50.0 µM,85.8% (active)
same,growth inhibition,[11]; at 100.0 µM,93% (active)
same,growth inhibition,[12]; at 1.2 µM,-18%
same,growth inhibition,[12]; at 3.7 µM,25%
same,growth inhibition,[12]; at 11.0 µM,69%
same,growth inhibition,[12]; at 33.0 µM,87% (active)
same,growth inhibition,[12]; at 100.0 µM,92% (active)
same,growth inhibition,[13]; at 1.2 µM,-11%
same,growth inhibition,[13]; at 3.7 µM,22%
same,growth inhibition,[13]; at 11.0 µM,79% (active)
same,growth inhibition,[13]; at 33.0 µM,95% (active)
same,growth inhibition,[13]; at 100.0 µM,93% (active)
same,growth inhibition,[14]; at 1.2 µM,3%
same,growth inhibition,[14]; at 3.7 µM,38%
same,growth inhibition,[14]; at 11.0 µM,80% (active)
same,growth inhibition,[14]; at 33.0 µM,94% (active)
same,growth inhibition,[14]; at 100.0 µM,91% (active)
same,growth inhibition,[15]; [17],60%
same,growth inhibition,[15]; [18],96% (active)
same,growth inhibition,[15]; at 50.0 µM,83.8% (active)
same,growth inhibition,[16]; at 1.2 µM,-6%
same,growth inhibition,[16]; at 3.7 µM,27%
same,growth inhibition,[16]; at 11.0 µM,78% (active)
same,growth inhibition,[16]; at 33.0 µM,93% (active)
same,growth inhibition,[16]; at 100.0 µM,93% (active)
